PubChem BioAssay (NCATS)
Records with an inconclusive call do not appear. Calls of active or inactive are those of the source. Unless noted, calls come from the whole dose curve; as a rule, active = well fitted curve in the direction sought with a large enough effect; inconclusive = small, poorly fitted or top-dose-only effect, or another doubt; inactive = no such curve, though single readings can be large; an effect the other way counts as inactive or inconclusive.

Legend:
[1] = NS1 protein of Zika virus - qHTS assay to identify small molecule inhibitors in human HEK 293 cells (AID 1347053); note: nearly all actives have a fitted effect of over 55% in size; note: potency is the fitted concentration of half-maximal effect
Outline: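 Read-out is a two-antibody TR-FRET for ZIKV NS1, normalized between uninfected cells and infected cells. Compound added 1 h before MR766 infection at MOI 0.5; human HEK 293 cells incubated 24 h, 37 C.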

[2] = qHTS of pediatric cancer cell lines to identify multiple opportunities for drug repurposing: Primary screen for DAOY cells (AID 1347090); note: nearly all actives have a fitted effect of over 55% in size; note: potency is the fitted concentration of half-maximal effect
Outline: (§1)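 Cell viability, CellTiter-Glo luminescence; 500-1,000 cells/well, 8- or 11-point titration, 48 h compound exposure at 37 degrees C, 5% CO2. Controls: DMSO neutral, bortezomib 2.3 µM final as positive.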

[3] = qHTS of pediatric cancer cell lines to identify multiple opportunities for drug repurposing: Primary screen for SJ-GBM2 cells (AID 1347091); note: potency is the fitted concentration of half-maximal effect
Outline: as §1

[4] = qHTS of pediatric cancer cell lines to identify multiple opportunities for drug repurposing: Primary screen for A673 cells (AID 1347092); note: nearly all actives have a fitted effect of over 45% in size; note: potency is the fitted concentration of half-maximal effect
Outline: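 Cells are plated, rested 5 h, dosed by pintool, incubated 48 h, then lysed with CellTiter-Glo and read by luminescence. DMSO is the neutral control; bortezomib at 2.3 uM final is the positive control.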

[5] = qHTS of pediatric cancer cell lines to identify multiple opportunities for drug repurposing: Primary screen for SK-N-MC cells (AID 1347093); note: potency is the fitted concentration of half-maximal effect
Outline: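 Metabolically active cells were quantified by ATP-dependent luminescence (CellTiter-Glo, 15 min at room temperature) following 48 h treatment. Cells had been plated at 500-1,000 per well and settled for 5 h beforehand.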

[6] = qHTS of pediatric cancer cell lines to identify multiple opportunities for drug repurposing: Primary screen for NB-EBc1 cells (AID 1347095); note: potency is the fitted concentration of half-maximal effect
Outline: (§2)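 Quantitative HTS format: each compound titrated (MIPE 11 points from 0.78 nM, NPC 8 points from 0.59 nM) onto cells plated 5 hours earlier. After 48 h at 37 degrees C, CellTiter-Glo luminescence was recorded.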

[7] = qHTS of pediatric cancer cell lines to identify multiple opportunities for drug repurposing: Primary screen for TC32 cells (AID 1347089); note: nearly all actives have a fitted effect of over 60% in size
Outline: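 Measured quantity: luminescence from CellTiter-Glo, reflecting metabolically active TC32 cells following 48 h of compound. Curves came straight from multi-point titrations, with 8 or 11 points in primary and 11 in confirmatory screening.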

[8] = qHTS of pediatric cancer cell lines to identify multiple opportunities for drug repurposing: Primary screen for BT-37 cells (AID 1347094); note: series mostly up to about 57 µM
Outline: as §2

[9] = qHTS of pediatric cancer cell lines to identify multiple opportunities for drug repurposing: Primary screen for U-2 OS cells (AID 1347096); note: nearly all actives have a fitted effect of over 50% in size
Outline: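 Cells (500-1,000/well) rested 5 h, then received compounds for 48 h; metabolically active cells were measured by CellTiter-Glo luminescence. Final concentrations spanned up to 46 µM (MIPE, 11-point) or 0.59 nM-46 µM (NPC, 8-point) in primary screens, 11-point in follow-ups.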

[10] = biological target: Parathyroid hormone/parathyroid hormone-related peptide receptor (Homo sapiens) (UniProt Q03431); assay: qHTS for PTHR1 Agonists: Optimization Screen against the NCGC LOPAC library (AID 1347079);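 note: GloSensor cAMP luminescence in HEK-293 GP2 cells expressing human PTHR1 with IBMX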
Sequence of Parathyroid hormone/parathyroid hormone-related peptide receptor (Homo sapiens) (Q03431 whole entry, looked up): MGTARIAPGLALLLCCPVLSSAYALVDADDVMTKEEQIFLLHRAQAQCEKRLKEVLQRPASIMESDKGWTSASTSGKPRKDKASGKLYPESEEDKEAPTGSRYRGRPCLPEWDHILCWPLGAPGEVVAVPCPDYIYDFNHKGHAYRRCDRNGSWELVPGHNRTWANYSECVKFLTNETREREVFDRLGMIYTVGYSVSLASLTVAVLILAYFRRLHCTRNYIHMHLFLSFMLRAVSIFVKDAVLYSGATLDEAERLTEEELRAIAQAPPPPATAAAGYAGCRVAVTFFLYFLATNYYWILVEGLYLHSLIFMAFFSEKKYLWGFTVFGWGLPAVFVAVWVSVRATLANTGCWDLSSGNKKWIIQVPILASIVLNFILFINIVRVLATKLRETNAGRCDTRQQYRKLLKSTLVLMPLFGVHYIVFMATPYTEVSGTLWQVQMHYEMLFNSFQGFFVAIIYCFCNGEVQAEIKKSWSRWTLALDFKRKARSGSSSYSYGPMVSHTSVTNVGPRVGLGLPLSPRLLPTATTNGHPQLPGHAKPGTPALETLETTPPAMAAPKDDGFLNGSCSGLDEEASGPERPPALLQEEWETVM
Outline: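 HEK-293 GP2 cells, PTHR1 + GloSensor cAMP; 3000 cells/well, o/n. Luciferin + IBMX 0.5mM each (stock), 1 hr 37C. Cpd titration, 1 hr 37C. Lum after 15 min RT. Ctrl M-PTH(1-15) top 10uM.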

[11] = biological target: T1, Tyrosine-protein phosphatase non-receptor type substrate 1 (Homo sapiens) + Leukocyte surface antigen CD47 (Homo sapiens) (UniProt P78324+Q08722); assay: CD47-SIRPalpha protein protein interaction - LANCE assay qHTS validation (AID 1347057; active = well fitted curve in the direction sought with a large enough effect in the signal ratio, with a control signal flat, not every such curve was filed as active; the % refers to the signal ratio; note: series mostly up to about 38 µM)
T1 sequence (P78324 whole entry, looked up, the tested form may be a part): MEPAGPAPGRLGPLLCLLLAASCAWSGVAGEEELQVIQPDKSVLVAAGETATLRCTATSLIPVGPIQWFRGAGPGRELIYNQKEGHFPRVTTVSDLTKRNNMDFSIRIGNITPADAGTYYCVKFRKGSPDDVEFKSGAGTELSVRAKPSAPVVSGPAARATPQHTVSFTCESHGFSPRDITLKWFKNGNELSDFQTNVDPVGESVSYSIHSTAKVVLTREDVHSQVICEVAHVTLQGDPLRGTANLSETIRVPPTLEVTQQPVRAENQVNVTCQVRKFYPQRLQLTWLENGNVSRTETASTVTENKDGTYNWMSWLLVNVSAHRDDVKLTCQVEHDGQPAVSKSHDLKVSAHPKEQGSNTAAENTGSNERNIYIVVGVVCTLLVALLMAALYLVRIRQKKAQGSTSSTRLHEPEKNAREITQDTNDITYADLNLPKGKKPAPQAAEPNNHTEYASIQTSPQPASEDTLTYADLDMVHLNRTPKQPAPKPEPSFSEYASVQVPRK
T1 sequence (Q08722 whole entry, looked up, the tested form may be a part): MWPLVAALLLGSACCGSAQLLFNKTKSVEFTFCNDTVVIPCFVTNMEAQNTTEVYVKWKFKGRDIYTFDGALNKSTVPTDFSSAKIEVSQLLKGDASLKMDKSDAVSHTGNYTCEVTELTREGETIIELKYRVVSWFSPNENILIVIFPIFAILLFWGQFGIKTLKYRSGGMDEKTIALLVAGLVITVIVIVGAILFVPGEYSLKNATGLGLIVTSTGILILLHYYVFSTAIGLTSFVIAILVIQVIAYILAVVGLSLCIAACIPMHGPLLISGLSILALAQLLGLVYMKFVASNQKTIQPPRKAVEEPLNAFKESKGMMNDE
Outline: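 Inhibition of soluble CD47/SIRPalpha ectodomain association by titrated compounds, measured as 665/615 nm time-resolved FRET ratio after sequential 30 min room-temperature incubations.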

[12] = biological target: T1, Tyrosine-protein phosphatase non-receptor type substrate 1 (Homo sapiens) + Leukocyte surface antigen CD47 (Homo sapiens); assay: CD47-SIRPalpha protein protein interaction - HTRF assay qHTS validation (AID 1347058; active = well fitted curve in the direction sought with a large enough effect in the signal ratio, not every such curve was filed as active; the % refers to the signal ratio; note: series mostly up to about 38 µM)
Outline: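 Soluble extracellular domains (6His-CD47, Avi-tag-biotinylated SIRPalpha) in PBS pH 7.4 with 0.05% IGEPAL CA-630. Compounds were preincubated 30 min at RT with CD47 and anti-His-Eu, then SIRPalpha and SAV-XL665 were added. TR-FRET 665/615 ratio.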

[13] = biological target: T1, Tyrosine-protein phosphatase non-receptor type substrate 1 (Homo sapiens) + Leukocyte surface antigen CD47 (Homo sapiens); assay: CD47-SIRPalpha protein protein interaction - Alpha assay qHTS validation (AID 1347059);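 note: bead proximity luminescence from CD47 binding SIRPalpha after compound preincubation with SIRPalpha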
Outline: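 AlphaScreen signal between CD47-His (12.5 nM) and biotin-SIRPalpha (25 nM) soluble extracellular domains, bead-captured via Ni-NTA and streptavidin. Compounds, in 7-point titrations, met SIRPalpha 30 min before CD47; PBS pH 7.4 with 0.05% IGEPAL.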

Measured: Potency

CCCCC1C(=O)N(c2ccccc2)N(c2ccc(O)cc2)C1=O (stereo not given)
active: [1] 3.98 µM | [2] 5.31 µM | [3] 10.6 µM | [4] 10.6 µM | [5] 2.66 µM | [6] 2.99 µM

CC(C)(C)c1nnc(NS(=O)(=O)c2ccc(N)cc2)s1
not listed: [10] | [11] | [12] | [13]
inactive: all other assays above

C=CC(=O)c1ccc(CCCCCC)cc1
inactive: [10]

Nc1ccn([C@H]2O[C@H](CO)[C@@H](O)C2(F)F)c(=O)n1
inactive: [11] | [12]

CC(C)OC(=O)c1cc(C(=O)OC(C)C)cc([N+](=O)[O-])c1
not listed: [5] | [10] | [11] | [12] | [13]
inactive: all other assays above

Clc1ccccc1-c1nc(-c2ccncc2)no1
not listed: [10] | [11] | [12] | [13]
inactive: all other assays above

Cc1c(C(=O)O)c(O)cc2c1C(=O)c1c(O)c([C@@H]3O[C@H](CO)[C@@H](O)[C@H](O)[C@H]3O)c(O)c(O)c1C2=O
inactive: [1] | [7] | [2] | [4] | [9]

Cn1c(=O)c(-c2c(Cl)cccc2Cl)cc2cnc(Nc3ccc(N4CCOCC4)cc3)nc21
inactive: [11] | [12]

COc1ccc(C(=O)/C(Cc2cc(OC)c(OC)c(OC)c2)=C(\C(=O)O)c2ccc3c(c2)OCO3)cc1
inactive: [11] | [13]

COc1ccc(-c2cc(=S)ss2)cc1
not listed: [6] | [10] | [11] | [12] | [13]
inactive: all other assays above

NS(=O)(=O)C#Cc1ccccc1
inactive: [11] | [12] | [10]
